# Positions count from the first letter of the chain named. Whole data set: some 16,000 sequences, median “ka relative to ugcaugu” near 0.0091, cut for the highest 2% near 0.032. The sample holds the highest values, similar sequences and a random draw of the others, so the mix is not that of the screen.
# B1: UUUCUUU (DNA:RNA)
# RNA: GGGAGACCGGAAUUCAGAUUGUCCUUUCUUUUUAAAUCCCGUCGUAGCCACCA
# DNA 1: CAATCTGAATTCCGGTCTCCC
# DNA 2: TGGTGGCTACGACGGGATT
# B2: UUGUCUG (DNA:RNA)
# RNA: B1 RNA with U27G, C28U, U29C, U31G
# DNA 1: CAATCTGAATTCCGGTCTCCC
# DNA 2: TGGTGGCTACGACGGGATT
# B3: GACUUAC (DNA:RNA)
# RNA: B1 RNA with U25G, U26A, U27C, C28U, U30A, U31C
# DNA 1: CAATCTGAATTCCGGTCTCCC
# DNA 2: TGGTGGCTACGACGGGATT
# B4: AGCGCCC (DNA:RNA)
# RNA: GGGAGACCGGAAUUCAGAUUGUCCAGCGCCCUUAAAUCCCGUCGUAGCCACCA
# DNA 1: CAATCTGAATTCCGGTCTCCC
# DNA 2: TGGTGGCTACGACGGGATT
# B5: GAUUAAA (DNA:RNA)
# RNA: B1 RNA with U25G, U26A, C28U, U29A, U30A, U31A
# DNA 1: CAATCTGAATTCCGGTCTCCC
# DNA 2: TGGTGGCTACGACGGGATT
# B6: CAAACAU (DNA:RNA)
# RNA: B4 RNA with A25C, G26A, C27A, G28A, C30A, C31U
# DNA 1: CAATCTGAATTCCGGTCTCCC
# DNA 2: TGGTGGCTACGACGGGATT
# B7: UAGGGUA (DNA:RNA)
# RNA: B1 RNA with U26A, U27G, C28G, U29G, U31A
# DNA 1: CAATCTGAATTCCGGTCTCCC
# DNA 2: TGGTGGCTACGACGGGATT
# B8: CGGCUCA (DNA:RNA)
# RNA: B4 RNA with A25C, C27G, G28C, C29U, C31A
# DNA 1: CAATCTGAATTCCGGTCTCCC
# DNA 2: TGGTGGCTACGACGGGATT
# B9: AUGGGUC (DNA:RNA)
# RNA: B4 RNA with G26U, C27G, C29G, C30U
# DNA 1: CAATCTGAATTCCGGTCTCCC
# DNA 2: TGGTGGCTACGACGGGATT
# B10: ACGAACG (DNA:RNA)
# RNA: B4 RNA with G26C, C27G, G28A, C29A, C31G
# DNA 1: CAATCTGAATTCCGGTCTCCC
# DNA 2: TGGTGGCTACGACGGGATT
# B11: GAGUUAU (DNA:RNA)
# RNA: B1 RNA with U25G, U26A, U27G, C28U, U30A
# DNA 1: CAATCTGAATTCCGGTCTCCC
# DNA 2: TGGTGGCTACGACGGGATT
# B12: UGCUAGU (DNA:RNA)
# RNA: B4 RNA with A25U, G28U, C29A, C30G, C31U
# DNA 1: CAATCTGAATTCCGGTCTCCC
# DNA 2: TGGTGGCTACGACGGGATT
# B13: CUGCUAG (DNA:RNA)
# RNA: B1 RNA with U25C, U27G, U30A, U31G
# DNA 1: CAATCTGAATTCCGGTCTCCC
# DNA 2: TGGTGGCTACGACGGGATT
# B14: UUGCUGC (DNA:RNA)
# RNA: B1 RNA with U27G, U30G, U31C
# DNA 1: CAATCTGAATTCCGGTCTCCC
# DNA 2: TGGTGGCTACGACGGGATT
# B15: UGCUUGA (DNA:RNA)
# RNA: B4 RNA with A25U, G28U, C29U, C30G, C31A
# DNA 1: CAATCTGAATTCCGGTCTCCC
# DNA 2: TGGTGGCTACGACGGGATT
# B16: UGCUUAA (DNA:RNA)
# RNA: B4 RNA with A25U, G28U, C29U, C30A, C31A
# DNA 1: CAATCTGAATTCCGGTCTCCC
# DNA 2: TGGTGGCTACGACGGGATT
# B17: UGAUUGC (DNA:RNA)
# RNA: B4 RNA with A25U, C27A, G28U, C29U, C30G
# DNA 1: CAATCTGAATTCCGGTCTCCC
# DNA 2: TGGTGGCTACGACGGGATT
# B18: UUGAUGC (DNA:RNA)
# RNA: B1 RNA with U27G, C28A, U30G, U31C
# DNA 1: CAATCTGAATTCCGGTCTCCC
# DNA 2: TGGTGGCTACGACGGGATT
# B19: CUAGUUG (DNA:RNA)
# RNA: B1 RNA with U25C, U27A, C28G, U31G
# DNA 1: CAATCTGAATTCCGGTCTCCC
# DNA 2: TGGTGGCTACGACGGGATT
# B20: UGCUUGC (DNA:RNA)
# RNA: B4 RNA with A25U, G28U, C29U, C30G
# DNA 1: CAATCTGAATTCCGGTCTCCC
# DNA 2: TGGTGGCTACGACGGGATT
# B21: UAACAUU (DNA:RNA)
# RNA: B1 RNA with U26A, U27A, U29A
# DNA 1: CAATCTGAATTCCGGTCTCCC
# DNA 2: TGGTGGCTACGACGGGATT
# B22: UACAGUC (DNA:RNA)
# RNA: B4 RNA with A25U, G26A, G28A, C29G, C30U
# DNA 1: CAATCTGAATTCCGGTCTCCC
# DNA 2: TGGTGGCTACGACGGGATT
# B23: AGCAGAA (DNA:RNA)
# RNA: B4 RNA with G28A, C29G, C30A, C31A
# DNA 1: CAATCTGAATTCCGGTCTCCC
# DNA 2: TGGTGGCTACGACGGGATT
# B24: GCAUGAU (DNA:RNA)
# RNA: B1 RNA with U25G, U26C, U27A, C28U, U29G, U30A
# DNA 1: CAATCTGAATTCCGGTCTCCC
# DNA 2: TGGTGGCTACGACGGGATT
# B25: GUCAUGA (DNA:RNA)
# RNA: B1 RNA with U25G, U27C, C28A, U30G, U31A
# DNA 1: CAATCTGAATTCCGGTCTCCC
# DNA 2: TGGTGGCTACGACGGGATT
# B26: GGCAUGA (DNA:RNA)
# RNA: B4 RNA with A25G, G28A, C29U, C30G, C31A
# DNA 1: CAATCTGAATTCCGGTCTCCC
# DNA 2: TGGTGGCTACGACGGGATT
# B27: GGAUGAC (DNA:RNA)
# RNA: B4 RNA with A25G, C27A, G28U, C29G, C30A
# DNA 1: CAATCTGAATTCCGGTCTCCC
# DNA 2: TGGTGGCTACGACGGGATT
# B28: GCAUGGA (DNA:RNA)
# RNA: GGGAGACCGGAAUUCAGAUUGUCCGCAUGGAUUAAAUCCCGUCGUAGCCACCA
# DNA 1: CAATCTGAATTCCGGTCTCCC
# DNA 2: TGGTGGCTACGACGGGATT
# B29: GGAUGGA (DNA:RNA)
# RNA: B28 RNA with C26G
# DNA 1: CAATCTGAATTCCGGTCTCCC
# DNA 2: TGGTGGCTACGACGGGATT
# B30: GGCAUAA (DNA:RNA)
# RNA: B4 RNA with A25G, G28A, C29U, C30A, C31A
# DNA 1: CAATCTGAATTCCGGTCTCCC
# DNA 2: TGGTGGCTACGACGGGATT
# B31: GCAUAAU (DNA:RNA)
# RNA: B28 RNA with G29A, G30A, A31U
# DNA 1: CAATCTGAATTCCGGTCTCCC
# DNA 2: TGGTGGCTACGACGGGATT
# B32: GCAUUUU (DNA:RNA)
# RNA: B28 RNA with G29U, G30U, A31U
# DNA 1: CAATCTGAATTCCGGTCTCCC
# DNA 2: TGGTGGCTACGACGGGATT
# B33: GCAUGAC (DNA:RNA)
# RNA: B28 RNA with G30A, A31C
# DNA 1: CAATCTGAATTCCGGTCTCCC
# DNA 2: TGGTGGCTACGACGGGATT
# B34: GCAUUCA (DNA:RNA)
# RNA: B28 RNA with G29U, G30C
# DNA 1: CAATCTGAATTCCGGTCTCCC
# DNA 2: TGGTGGCTACGACGGGATT
# B35: GUAUGAC (DNA:RNA)
# RNA: B28 RNA with C26U, G30A, A31C
# DNA 1: CAATCTGAATTCCGGTCTCCC
# DNA 2: TGGTGGCTACGACGGGATT
# Target: T1, RBFOX1 RRM (Homo sapiens, UniProt Q9NWB1 109-208)
# T1 sequence: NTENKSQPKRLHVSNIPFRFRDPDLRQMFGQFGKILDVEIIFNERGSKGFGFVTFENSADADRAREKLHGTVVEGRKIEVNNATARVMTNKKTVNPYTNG
# Assay: EMSA; HiTS-Eq, 1 nM pool, 10 min; buffer printed only for the single-RNA assays: 10 mM Tris pH 7.5, 150 mM NaCl, 3.4 mM EDTA, 0.001% NP-40, 30 C
# Details: tags: His6 N-terminal (pET28a); label: 5' 32P
# How it was run: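 Relative association constants, normalised to the cognate motif, were derived by comparing read counts of each RNA species with those of the control reaction. The RNA sequenced was the free fraction, separated by 8% native PAGE after a 10 min equilibration in 50 µL of 1 nM 5′-radiolabelled RNA (7 randomized nucleotides) with increasing concentrations of purified wild-type or mutant RbFox RRM.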
row,Binder,binding signal
1,B1,0.0113 KA relative to UGCAUGU
2,B2,0.0312 KA relative to UGCAUGU
3,B3,0.00749 KA relative to UGCAUGU
4,B4,0.00884 KA relative to UGCAUGU
5,B5,0.00427 KA relative to UGCAUGU
6,B6,0.000358 KA relative to UGCAUGU
7,B7,0.0162 KA relative to UGCAUGU
8,B8,0.00697 KA relative to UGCAUGU
9,B9,0.0197 KA relative to UGCAUGU
10,B10,0.0126 KA relative to UGCAUGU
11,B11,0.00747 KA relative to UGCAUGU
12,B12,0.0309 KA relative to UGCAUGU
13,B13,0.0317 KA relative to UGCAUGU
14,B14,0.0167 KA relative to UGCAUGU
15,B15,0.0378 KA relative to UGCAUGU
16,B16,0.0138 KA relative to UGCAUGU
17,B17,0.0265 KA relative to UGCAUGU
18,B18,0.0187 KA relative to UGCAUGU

row,Binder,binding signal
1,B19,0.0137 KA relative to UGCAUGU
2,B20,0.088 KA relative to UGCAUGU
3,B21,0.00574 KA relative to UGCAUGU
4,B22,0.00675 KA relative to UGCAUGU
5,B23,0.00732 KA relative to UGCAUGU
6,B24,0.626 KA relative to UGCAUGU
7,B25,0.0126 KA relative to UGCAUGU
8,B26,0.156 KA relative to UGCAUGU
9,B27,0.015 KA relative to UGCAUGU
10,B28,0.0333 KA relative to UGCAUGU
11,B29,0.0107 KA relative to UGCAUGU
12,B30,0.00272 KA relative to UGCAUGU
13,B31,0.00163 KA relative to UGCAUGU
14,B32,0.0088 KA relative to UGCAUGU
15,B33,0.599 KA relative to UGCAUGU
16,B34,0.00789 KA relative to UGCAUGU
17,B35,0.0127 KA relative to UGCAUGU

# Source: publication PMC9911399, “Two distinct binding modes provide the RNA-binding protein RbFox with extraordinary sequence specificity”
